The list is not random: actives were taken first. Their share in the collection is about 0.93%.
LAP4-GFP MLPCN = alters LAP4-GFP fluorescence in TOR pathway yeast screen | S. cerevisiae LAP4-GFP multiplex, flow cytometry GFP, 3 h; median GFP as percent of DMSO wells | GFP response vs DMSO, % at 10 µM | 320,000 compounds, 0.34% hits;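 active = GFP response vs DMSO above a set limit, about the screen mean plus 3 SD, cut at about 150% in these data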
RPL19A TOR yeast = modulators of TOR pathway RPL19A-GFP in S. cerevisiae. S. cerevisiae RPL19A-GFP strain, flow cytometry, 3 h; stronger effect = lower value. percent response vs DMSO, % at 10 µM. 330,000 compounds, 0.3% hits;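 active = percent response vs DMSO below 50%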;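 also: median channel GFP fluorescence of the barcoded RPL19A-GFP strain; ratio of sample median GFP to plate DMSO average so 100% = DMSO; lower means less RPL19A-GFP as with rapamycin TOR inhibition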
CIT2-GFP yeast = alters CIT2-GFP fluorescence in TOR pathway yeast screen | GFP response vs DMSO, % at 10 µM | 320,000 compounds, 0.065% hits | AID 2029 | S. cerevisiae CIT2-GFP strain, flow cytometry, 3 h; 100 means same as DMSO wells;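 active = GFP response relative to DMSO above a set limit, near the screen mean plus 3 SD, cut at about 150% in these data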;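 also: ratio of well median GFP fluorescence to mean of DMSO wells on the plate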
MEP2-GFP yeast = modulators of TOR pathway MEP2-GFP in S. cerevisiae; S. cerevisiae MEP2-GFP strain, flow cytometry GFP, 3 h; 100% = DMSO control level; GFP response vs DMSO, % at 10 µM; 330,000 compounds, 0.51% hits; AID 2016;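 active = GFP response versus DMSO above a set limit, roughly screen mean plus 3 SD, cut at about 180% in these data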;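 also: median GFP fluorescence of the barcode-gated MEP2-GFP cells per well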
AGP1 TOR yeast = yeast TOR pathway AGP1-GFP modulation; S. cerevisiae AGP1-GFP multiplex flow cytometry, 3 h; GFP as percent of DMSO wells; GFP response vs DMSO, % at 10 µM; 320,000 compounds, 0.02% hits;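 active = GFP response relative to DMSO above a set limit, near screen average plus 3 SD, cut at about 150% in these data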;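 also: median GFP channel fluorescence of the gated AGP1 strain per well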
LAP4-GFP pick2 = reconfirmed LAP4-GFP TOR pathway modulator in yeast; shares compounds with LAP4-GFP MLPCN; S. cerevisiae LAP4-GFP strain, flow cytometry GFP, 3 h; GFP response vs DMSO, % at 10 µM; 590 compounds, 20% hits; AID 2621;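 active = GFP signal as percent of the solvent control above about 150%, meaning raised reporter expression, limit read from the data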;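 also: ratio of well median GFP fluorescence to plate DMSO mean so 100% = DMSO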
MEP2 cherry2 = reconfirmed MEP2-GFP TOR pathway modulator in yeast. S. cerevisiae MEP2-GFP strain, flow cytometry GFP, 3 h. shares compounds with LAP4-GFP MLPCN. GFP response vs DMSO, % at 10 µM. 590 compounds, 10% hits;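 active = GFP signal above 150% of the solvent control wells, that is a rise of more than half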;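 also: median channel GFP fluorescence of all gated yeast cells per well; ratio of median GFP to plate DMSO average so 100% = DMSO level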
RPL19A-GFP pick2 = yeast RPL19A-GFP TOR reporter modulation, second cherry pick; shares compounds with LAP4-GFP MLPCN; S. cerevisiae RPL19A-GFP strain, flow cytometry GFP, 3 h; stronger effect = lower value; 100% means same as DMSO wells; GFP response vs DMSO, % at 10 µM; 590 compounds, 3% hits;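 active = under 65% GFP response relative to DMSO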;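 also: median GFP channel fluorescence per well over the all cells gate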
CIT2 GFP CP2 = reconfirmed modulator of CIT2-GFP TOR reporter in yeast | shares compounds with LAP4-GFP MLPCN | S. cerevisiae CIT2-GFP strain, flow cytometry GFP, 3 h; DMSO control wells read 100% | GFP response vs DMSO, % at 10 µM | 590 compounds, 8% hits;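 active = GFP response vs DMSO above about 150%, limit read from the data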;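 also: median green fluorescence per well over all gated yeast cells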
AGP1-GFP pick2 = second confirmation of modulators of TOR reporter AGP1-GFP in yeast. S. cerevisiae AGP1-GFP strain, flow cytometry GFP, 3 h. 590 tested, under 10 active. percent response vs DMSO, % at 10 µM. shares compounds with LAP4-GFP MLPCN;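 active = over 150 percent of DMSO response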;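 also: median GFP channel fluorescence over all cells without mother daughter split; sample median GFP divided by mean DMSO control so 100% equals DMSO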
s288c autofluor = counter-screen for compound autofluorescence in yeast s288c cells | shares compounds with LAP4-GFP MLPCN | S. cerevisiae s288c, 520 nm autofluorescence, flow cytometry, 3 h; stronger effect = higher value; zero means same as solvent-only cells | fluorescence change (kMESF span) at 33 µM | 610 tested, under 10 active | AID 2757;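 active = fluorescence span over the dose series, or activity score, above about 33, limit read from the data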
* hit, by the source's call; ? = inconclusive; . = no result given; [ ] = remark or other dose.

SMILES	LAP4-GFP MLPCN	RPL19A TOR yeast	CIT2-GFP yeast	MEP2-GFP yeast	AGP1 TOR yeast	s288c autofluor	others
Cc1cc(NC(=O)CCS(=O)(=O)c2nc(-c3ccccc3)cc(C(F)(F)F)n2)no1	111	100	99	104	113	.
COc1ccc(OC)c(NC(=O)CSc2nnc(CNC(=O)c3cc(OC)c(OC)c(OC)c3)o2)c1	88	97	96	98	96	.
O=C(Nc1ccc(S(=O)(=O)Nc2cnc3ccccc3n2)cc1)c1cc(F)c(F)cc1Cl	96	108	111	108	104	.
CCC(C)/C(C)=N/NC(=O)c1ccc(COc2ccc(Cl)c(C)c2)cc1 (stereo unspecified)	206*	85	64	135	99	1.9	LAP4-GFP pick2=142;MEP2 cherry2=175*;RPL19A-GFP pick2=107;CIT2 GFP CP2=127;AGP1-GFP pick2=115
Cc1ccc(/C=C/C(=O)c2ccccc2)cc1	111	114	107	103	114	.
COc1ccc(-c2cn(Cc3ccc4ccccc4c3)nn2)cc1	128	86	90	79	78	.
Cc1nc(N2CCCCC2)c2c(-c3cccs3)csc2n1	98	56	100	155	34	.	LAP4-GFP pick2=95;MEP2 cherry2=95;RPL19A-GFP pick2=99;CIT2 GFP CP2=109;AGP1-GFP pick2=97
O=C1ON=C(c2ccc(Cl)cc2)/C1=C/c1ccc(O)cc1	161*	89	96	86	78	0.7
CCCN(CC(=O)Nc1ccccc1C)C(=O)c1ccc(-c2ccc([N+](=O)[O-])cc2)o1	196*	70	132	609*	140	.	LAP4-GFP pick2=101;MEP2 cherry2=101;RPL19A-GFP pick2=99;CIT2 GFP CP2=96;AGP1-GFP pick2=102
CN(C)S(=O)(=O)c1cccc(C(=O)Nc2ccccc2C(=O)NC2CC2)c1	152*	92	93	109	115	.	LAP4-GFP pick2=104;MEP2 cherry2=105;RPL19A-GFP pick2=100;CIT2 GFP CP2=102;AGP1-GFP pick2=98
CCSc1ccc(-c2nn(-c3ccccc3)cc2/C=C(/C#N)C(=O)NC)cc1	74	60	82	171	68	.	LAP4-GFP pick2=92;MEP2 cherry2=94;RPL19A-GFP pick2=102;CIT2 GFP CP2=110;AGP1-GFP pick2=95
Cc1cc(Nc2cccc(Cl)c2)nc(NCc2ccccc2)n1	96	102	100	98	97	.
Cc1ccc(S(=O)(=O)N2CCN(C(=O)Cn3nc(C)c([N+](=O)[O-])c3C)CC2)cc1	95	98	99	97	96	.
O=C1CCN(S(=O)(=O)c2ccccc2)CCN1CCOCc1ccc(F)cc1	179*	81	108	190*	108	0	LAP4-GFP pick2=97;MEP2 cherry2=95;RPL19A-GFP pick2=98;CIT2 GFP CP2=103;AGP1-GFP pick2=99
Cc1ccc(C2CC(=O)Oc3cc(O)ccc32)cc1 (stereo unspecified)	180*	75	70	97	90	.	LAP4-GFP pick2=115;MEP2 cherry2=138;RPL19A-GFP pick2=89;CIT2 GFP CP2=100;AGP1-GFP pick2=111
Cc1ccc(C(=O)Sc2cccccc2=O)cc1	244*	88	74	97	84	1.6
CC(=O)NN1C(=O)/C(=C/c2ccc(Br)o2)SC1=S	120	105	135	187*	104	11
Cc1ccc(S(=O)(=O)/N=C(/c2ccc(F)cc2)N(C)C)cc1	87	104	97	103	93	.
O=C(CSc1nnnn1Cc1ccccc1)Nc1ccccc1	113	96	98	97	102	.
O=C(Nc1ccc(NS(=O)(=O)c2ccc([N+](=O)[O-])cc2)cc1)c1ccco1	74	108	92	106	97	.
O=c1[nH]ncn1-c1ccccc1C(F)(F)F	91	103	104	103	105	.
C[C@H](CO)N1C[C@H](C)[C@@H](CN(C)S(C)(=O)=O)Oc2ccc(NC(=O)c3ccncc3)cc2C1=O	96	95	102	100	103	.
CCCCN1C[C@H](Cc2ccccc2)[C@@H](CC(=O)NCc2ccc(OC)cc2)C1=O	159*	88	101	141	102	.	LAP4-GFP pick2=97;MEP2 cherry2=100;RPL19A-GFP pick2=102;CIT2 GFP CP2=106;AGP1-GFP pick2=105
CCC[n+]1c2ccccc2cc2ccccc21	103	83	?	139	16	.
O=C(/C=C/c1cc(Br)ccc1O)c1ccco1	196*	77	70	87	88	-0.1
SMILES	LAP4-GFP MLPCN	RPL19A TOR yeast	CIT2-GFP yeast	MEP2-GFP yeast	AGP1 TOR yeast	s288c autofluor	others
Cc1nc(Nc2nc3c(c(=O)[nH]2)CCC3)nc2ccccc12	93	65	71	109	67	.	LAP4-GFP pick2=117;MEP2 cherry2=112;RPL19A-GFP pick2=74;CIT2 GFP CP2=104;AGP1-GFP pick2=100
O=c1oc2cc(Oc3c([N+](=O)[O-])cc(C(F)(F)F)cc3[N+](=O)[O-])ccc2c2c1CCCC2	294*	70	76	91	86	0
CC(C)Oc1ccc(C(=O)NCc2cccs2)cc1	169*	79	86	93	104	.	LAP4-GFP pick2=102;MEP2 cherry2=98;RPL19A-GFP pick2=100;CIT2 GFP CP2=93;AGP1-GFP pick2=98
O=C(Oc1c(Cl)cc(Cl)c2cccnc12)c1cccs1	222*	98	82	102	83	0.81	LAP4-GFP pick2=201*;MEP2 cherry2=141;RPL19A-GFP pick2=108;CIT2 GFP CP2=118;AGP1-GFP pick2=104
CC1CCCCC1NC(=O)COC(=O)COc1ccccc1F (stereo unspecified)	100	103	107	111	103	.
Cc1cccnc1Nc1nc(-c2ccccc2)cs1	88	104	104	102	97	.
CCOC(=O)[C@@H]1[C@H]2COc3cc(OC)ccc3[C@H]2N2C(=O)N(c3ccc(C(F)(F)F)cc3)C(=O)[C@]12C	102	95	95	99	98	.
COc1cccc(/C=C2/SC(=S)N(CCCC(=O)Nc3ccc(O)cc3)C2=O)c1	101	103	103	96	99	.
S=C(NCCNCc1ccccc1)NC1CCCCC1	91	52	93	140	57	.	LAP4-GFP pick2=101;MEP2 cherry2=100;RPL19A-GFP pick2=101;CIT2 GFP CP2=101;AGP1-GFP pick2=102
